From PubChem BioAssay (NCI)
About 79,000 compounds went through this panel and 15% of them were active in at least one assay; those are over-represented in the sample as a whole. Calls of active or inactive are those of the source. No stated cut-off is given here; in the data, active means growth inhibition above about 70%; inactive means the rest.

Experiments:
[1] = NCI Yeast Anticancer Drug Screen. Data for the wt1 strain (AID 149);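 further: 0% = growth of vehicle-treated wt1 cultures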; settings: S. cerevisiae wt1 strain (SPY 50644) growth inhibition, active compounds read high
Outline: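 wt1 yeast, compound-treated; % growth inhibition vs vehicle control.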

[2] = NCI Yeast Anticancer Drug Screen. Data for the rad50EPP+ strain (AID 151);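 further: 0% = growth of vehicle-treated control cultures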; settings: S. cerevisiae rad50 mutant strain, active compounds read high
Outline: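 Yeast strain carrying rad50 alteration (rad50EPP+) exposed to compounds; growth inhibition measured relative to vehicle-treated controls.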

[3] = NCI Yeast Anticancer Drug Screen. Data for the mgt1 strain (AID 153); settings: S. cerevisiae mgt1 mutant growth inhibition, active compounds read high
Outline: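 Yeast mgt1 strain (DNA repair/cell-cycle alteration panel) exposed to compounds; growth inhibition measured relative to vehicle-treated controls.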

[4] = NCI Yeast Anticancer Drug Screen. Data for the mec2-1 strain (AID 157); settings: S. cerevisiae mec2-1 strain, active compounds read high
Outline: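 mec2-1 yeast strain, carrying an alteration in DNA damage repair or cell cycle control, was exposed to compounds; growth inhibition was measured relative to vehicle-treated controls.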

[5] = NCI Yeast Anticancer Drug Screen. Data for the rad14 strain (AID 159);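 further: 0% = growth of vehicle-treated control cultures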; settings: S. cerevisiae rad14 strain growth inhibition, active compounds read high
Outline: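 Test compounds were applied to a repair-deficient yeast strain. Its growth was then compared with that of cultures given vehicle alone, and inhibition was expressed relative to those controls.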

[6] = NCI Yeast Anticancer Drug Screen. Data for the sgs1 mgt1 strain (AID 161);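 further: 0% = growth of cultures given vehicle only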; settings: S. cerevisiae sgs1 mgt1 strain, active compounds read high
Outline: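 This yeast growth screen uses a strain with defined DNA-repair lesions; compound-treated growth is compared with vehicle-treated growth.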

[7] = NCI Yeast Anticancer Drug Screen. Data for the CLN2oe strain (AID 163);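 further: 0% = growth of vehicle-only control cultures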; settings: S. cerevisiae CLN2oe strain, active compounds read high
Outline: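 Yeast cells carrying a defined cell-cycle control alteration were exposed to test compounds. Growth inhibition was scored against vehicle-treated control cultures.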

[8] = NCI Yeast Anticancer Drug Screen. Data for the cln2 rad14 strain (AID 165);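 further: 0% = growth equal to vehicle treated cultures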; settings: S. cerevisiae cln2 rad14 strain, active compounds read high
Outline: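 Yeast carrying cln2 and rad14 alterations (cell cycle control and DNA damage repair) were exposed to compounds. Growth inhibition was measured against vehicle-treated controls.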

[9] = NCI Yeast Anticancer Drug Screen. Data for the bub3 strain (AID 167); settings: S. cerevisiae bub3 mutant strain, active compounds read high
Outline: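 Yeast carrying a defined mutation is treated with each compound, and growth is compared with that of vehicle-exposed cells to give inhibition.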

[10] = NCI Yeast Anticancer Drug Screen. Data for the wt2 strain (AID 169);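 further: 0% = growth of vehicle-treated yeast cultures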; settings: S. cerevisiae wt2 strain growth inhibition, active compounds read high
Outline: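 Yeast cells were exposed to test compounds, and growth inhibition was measured relative to vehicle-treated controls.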

[11] = NCI Yeast Anticancer Drug Screen. Data for the mlh1 strain (AID 171);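 further: 0% = growth of vehicle-treated control cultures of the same strain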; settings: S. cerevisiae mlh1 strain growth inhibition, active compounds read high
Outline: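 Yeast carrying a defined genetic alteration in DNA damage repair or cell cycle control were exposed to test compounds. Growth inhibition was measured relative to vehicle-treated controls.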

[12] = NCI Yeast Anticancer Drug Screen. Data for the sgs1 strain (AID 173);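 further: 0% = growth of vehicle-only control cultures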; settings: S. cerevisiae sgs1 mutant, active compounds read high
Outline: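 Yeast mutant strains carrying defined defects in DNA damage repair or cell cycle control were exposed to test compounds. Growth inhibition was scored against vehicle-treated controls.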

[13] = NCI Yeast Anticancer Drug Screen. Data for the mlh1 rad18 strain (AID 175); settings: S. cerevisiae mlh1 rad18 strain growth inhibition, active compounds read high
Outline: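 Growth inhibition of the yeast strain was measured after compound exposure and expressed relative to vehicle-treated controls. The strain carries defined defects in DNA damage repair.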

[14] = NCI Yeast Anticancer Drug Screen. Data for the rad18 strain (AID 177); settings: S. cerevisiae rad18 mutant growth inhibition, active compounds read high
Outline: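 Yeast carrying a defined DNA damage repair alteration were exposed to compounds. Growth inhibition was expressed relative to vehicle-treated controls.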

[15] = NCI Yeast Anticancer Drug Screen. Data for the rad50 strain (AID 155);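 further: 0% = growth of vehicle-only cultures of the same strain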; settings: S. cerevisiae rad50 strain growth inhibition, active compounds read high
Outline: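 Genetically altered yeast (DNA repair pathway); compound treatment; growth inhibition vs vehicle ctrl.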

[16] = at 5.0 µM (retest, dose inferred, filed as 0.5)
[17] = at 50.0 µM (retest, dose inferred, filed as 5.0)

Measured: growth inhibition

Cc1c2ccncc2c(C)c2c1oc1ccccc12
inactive: [1]; at 1.2 µM 1% | [1]; at 3.7 µM 2% | [1]; at 11.0 µM 10% | [2]; at 1.2 µM 52% | [3]; at 1.2 µM -1% | [3]; at 3.7 µM 6% | [3]; at 11.0 µM 10% | [3]; at 33.0 µM 61% | [4]; at 1.2 µM 5% | [4]; at 3.7 µM 13% | [4]; [16] 29% | [4]; at 11.0 µM 17% | [4]; at 50.0 µM 51% | [5]; at 1.2 µM 5% | [5]; at 3.7 µM 29% | [5]; at 11.0 µM 48% | [6]; [16] 4% | [6]; at 50.0 µM 44.8% | [7]; at 1.2 µM 12% | [7]; at 3.7 µM 30% | [7]; at 11.0 µM 53% | [8]; [16] 31% | [9]; at 1.2 µM 19% | [9]; at 3.7 µM 24% | [9]; [16] 27% | [9]; at 11.0 µM 40% | [10]; at 1.2 µM 7% | [10]; at 3.7 µM 17% | [10]; at 11.0 µM 57% | [11]; at 1.2 µM 1% | [11]; at 3.7 µM 16% | [11]; at 11.0 µM 8% | [12]; at 1.2 µM -5% | [12]; at 3.7 µM -6% | [12]; at 11.0 µM 16% | [13]; [16] 64% | [13]; at 50.0 µM 50.1% | [14]; at 1.2 µM -2% | [14]; at 3.7 µM 32% | [14]; at 11.0 µM 56%
active: [1]; at 33.0 µM 89% | [1]; at 100.0 µM 97% | [2]; at 3.7 µM 82% | [2]; at 11.0 µM 84% | [2]; at 33.0 µM 98% | [2]; at 100.0 µM 97% | [3]; at 100.0 µM 98% | [4]; at 33.0 µM 80% | [4]; [17] 93% | [4]; at 100.0 µM 98% | [5]; at 33.0 µM 93% | [5]; at 100.0 µM 98% | [6]; [17] 93% | [7]; at 33.0 µM 89% | [7]; at 100.0 µM 97% | [8]; [17] 93% | [8]; at 50.0 µM 94.2% | [9]; at 33.0 µM 88% | [9]; [17] 94% | [9]; at 50.0 µM 96.4% | [9]; at 100.0 µM 98% | [10]; at 33.0 µM 94% | [10]; at 100.0 µM 98% | [11]; at 33.0 µM 87% | [11]; at 100.0 µM 98% | [12]; at 33.0 µM 93% | [12]; at 100.0 µM 95% | [13]; [17] 90% | [14]; at 33.0 µM 95% | [14]; at 100.0 µM 98%

COC(=O)C1(N2CCOCC2)CCC([C@@H](c2ccccc2)C(C)[N+](=O)[O-])C1 (stereo partly specified)
inactive: [1]; at 1.2 µM -3% | [1]; at 3.7 µM -2% | [1]; at 11.0 µM -2% | [1]; at 33.0 µM -3% | [1]; at 100.0 µM 4% | [2]; at 1.2 µM 2% | [2]; at 3.7 µM 3% | [2]; at 11.0 µM 15% | [2]; at 33.0 µM 54% | [15]; at 1.2 µM 0% | [15]; at 3.7 µM 2% | [15]; [16] 11% | [15]; at 11.0 µM 17% | [15]; at 33.0 µM 43% | [15]; [17] -3% | [15]; at 50.0 µM 57.2% | [4]; at 1.2 µM -3% | [4]; at 3.7 µM 1% | [4]; [16] 0% | [4]; at 11.0 µM 4% | [4]; at 33.0 µM 4% | [4]; [17] 2% | [4]; at 50.0 µM 26.4% | [4]; at 100.0 µM 34% | [5]; at 1.2 µM 1% | [5]; at 3.7 µM 1% | [5]; at 11.0 µM 6% | [5]; at 33.0 µM 9% | [5]; at 100.0 µM 39% | [6]; [16] 0% | [6]; [17] -2% | [6]; at 50.0 µM 20.6% | [7]; at 1.2 µM -9% | [7]; at 3.7 µM -4% | [7]; at 11.0 µM -10% | [7]; at 33.0 µM -3% | [7]; at 100.0 µM 9% | [8]; [16] -1% | [8]; [17] -2% | [8]; at 50.0 µM 8.15% | [9]; at 1.2 µM -1% | [9]; at 3.7 µM -12% | [9]; [16] 1% | [9]; at 11.0 µM -8% | [9]; at 33.0 µM -13% | [9]; [17] -29% | [9]; at 50.0 µM -2.55% | [9]; at 100.0 µM 24% | [10]; at 1.2 µM -2% | [10]; at 3.7 µM -3% | [10]; at 11.0 µM -4% | [10]; at 33.0 µM -4% | [10]; at 100.0 µM 11% | [11]; at 1.2 µM -3% | [11]; at 3.7 µM -2% | [11]; at 11.0 µM 1% | [11]; at 33.0 µM 3% | [11]; at 100.0 µM 25% | [12]; at 1.2 µM -1% | [12]; at 3.7 µM -1% | [12]; at 11.0 µM 1% | [12]; at 33.0 µM 7% | [12]; at 100.0 µM 49% | [13]; [16] 3% | [13]; [17] 3% | [13]; at 50.0 µM 27.5%
active: [2]; at 100.0 µM 86% | [15]; at 100.0 µM 94%

Cc1[nH]nc(C(F)(F)F)c1N=NN(C)C
inactive: [1]; at 1.2 µM -4% | [1]; at 3.7 µM 37% | [1]; at 11.0 µM 46% | [2]; at 1.2 µM 3% | [2]; at 3.7 µM 35% | [15]; at 1.2 µM 10% | [15]; at 3.7 µM 51% | [4]; at 1.2 µM 2% | [4]; at 3.7 µM 32% | [4]; at 11.0 µM 61% | [5]; at 1.2 µM 2% | [5]; at 3.7 µM 10% | [5]; at 11.0 µM 54% | [6]; at 50.0 µM 45% | [7]; at 1.2 µM -1% | [7]; at 3.7 µM 8% | [7]; at 11.0 µM 51% | [9]; at 1.2 µM -10% | [9]; at 3.7 µM -8% | [9]; [16] 30% | [9]; at 11.0 µM 45% | [10]; at 1.2 µM -1% | [10]; at 3.7 µM 49% | [10]; at 11.0 µM 51% | [12]; at 1.2 µM 12% | [12]; at 3.7 µM 48% | [13]; [16] 25% | [14]; at 1.2 µM 10% | [14]; at 3.7 µM 47%
active: [1]; at 33.0 µM 99% | [1]; at 100.0 µM 99% | [2]; at 11.0 µM 73% | [2]; at 33.0 µM 96% | [2]; at 100.0 µM 98% | [15]; [16] 91% | [15]; at 11.0 µM 87% | [15]; at 33.0 µM 99% | [15]; [17] 97% | [15]; at 50.0 µM 99.3% | [15]; at 100.0 µM 98% | [4]; [16] 96% | [4]; at 33.0 µM 99% | [4]; [17] 99% | [4]; at 50.0 µM 99.7% | [4]; at 100.0 µM 98% | [5]; at 33.0 µM 99% | [5]; at 100.0 µM 99% | [6]; [16] 78% | [6]; [17] 98% | [7]; at 33.0 µM 99% | [7]; at 100.0 µM 99% | [8]; [16] 81% | [8]; [17] 99% | [8]; at 50.0 µM 99.1% | [9]; at 33.0 µM 98% | [9]; [17] 98% | [9]; at 50.0 µM 99.5% | [9]; at 100.0 µM 98% | [10]; at 33.0 µM 99% | [10]; at 100.0 µM 99% | [12]; at 11.0 µM 75% | [12]; at 33.0 µM 99% | [12]; at 100.0 µM 99% | [13]; [17] 98% | [13]; at 50.0 µM 91.1% | [14]; at 11.0 µM 79% | [14]; at 33.0 µM 99% | [14]; at 100.0 µM 99%
